Assay outcomes (PubChem)
pS6 MEF inh: inhibitors of mTORC1 signaling in Tsc2-/- p53-/- MEF cells; Tsc2-/- p53-/- MEF, phospho-rpS6 immunofluorescence/PI, 24 h; Potency, µM (highest dose often 38.3 µM), actives largely listed as inhibitors; 0.78% of 44,000 active; AID 493208; further: nearly all actives have a fitted effect of over 50% in size
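Tsc2-/-, p53-/- MEFs (empty-vector stable line) in DMEM + 10% FBS were treated with compounds 24 h at 37 degree Celsius, fixed, and immunostained for phospho-rpS6 (Alexa-488) with propidium iodide counterstain. Laser-scanning cytometry gave % positive cells, normalized against 7.5 nM rapamycin and DMSO.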
HTT prom inh: inhibitors of huntingtin promoter activity; HEK293 HTT promoter firefly luciferase reporter, 24 h; 0.93% of 48,000 active; Potency, µM (doses to about 57.5 µM), usual class: inhibitors; further: nearly all actives have a fitted effect of over 50% in size
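Quantitative HTS used concentration series of up to 57.5 uM final on HEK293 luciferase reporter cells, 24 h at 37 degrees C. Readout was Dual-Glo firefly luminescence.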
HTT-AS promoter: HTT-AS promoter activation | HEK293 HTT-AS promoter firefly luciferase reporter, 24 h; response scale: percent change from vehicle, -100% = no light | Potency, µM (top dose mostly 57.5 µM), usual class: activators | 0.24% of 48,000 active; further: nearly all actives have a fitted effect of over 55% in size
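HEK293 Fluc reporter, 2,500 cells/well, 24 h pre-culture; cpds up to 57.5 uM final, 24 h 37 degrees C; Dual-Glo, 10 min RT; normalized vehicle = 0%, zero RLU = -100%.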
S16 viability: cytotoxicity in S16 Pmp22-F2sN Schwann cells; S16 Pmp22-F2sN Schwann cells viability, CellTiter-Glo, 24 h; AID 1508642; Potency, µM (doses to about 57.5 µM), usual class: cytotoxic; 0.48% of 43,000 active; further: nearly all actives have a fitted effect of over 65% in size
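CellTiter-Glo counter-screen, qHTS, 1536-well. Cells: S16(c9) Pmp22-F2sN, 500-1,000/well in DMEM + 10% FBS. Cpd 23 nL pin transfer, 24 h, 37C/5% CO2. Read: luminescence, CCD imager.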
PMP22 txn prim: modulates PMP22 transcription in S16 Schwann cells; S16 Pmp22-F2sN Schwann cells (luciferase reporters placed in the Pmp22 gene), FLuc/NLuc coincidence luminescence, 24 h; Potency, µM (series often up to 57.5 µM), actives largely listed as inhibitors; 2% of 43,000 active; AID 1508649; active means clear falling dose curves in both reporters; inconclusive means both reporters move, but less clearly or upward; inactive means either reporter flat; the % is the NLuc reporter signal
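S16(c9) Schwann cells with FLuc/NLuc coincidence reporter in the Pmp22 3' UTR; compounds pin-transferred, 24 h at 37C. Dual-luciferase read: FLuc first, then NLuc after Stop&Glo, each 10 min at room temperature.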
A number is an active result; - = inactive; ? = inconclusive; . = no result shown; [ ] = another dose, or the depositor's remark. Most compounds without a hit are left out; they make up all but 3.6% or so of the library. Unless noted, the call rests on the fitted dose curve; in most records, active means well fitted curve in the direction sought with a large enough effect; inconclusive means small, poorly fitted or top-dose-only effect, or another doubt; inactive means no such curve, though single readings can be large; an effect the other way counts as inactive or inconclusive.

SMILES | pS6 MEF inh | HTT prom inh | HTT-AS promoter | S16 viability | PMP22 txn prim
C=CC(=O)Nc1cccc(Sc2nc(Nc3ccc(N4CCN(C)CC4)cc3)ncc2Cl)c1 | . | - | - | . | .
CC(=O)Nc1ccc(NC(=O)c2nc(SCc3ccccc3C)ncc2Cl)cc1 | - | - | - | - | ?
CCOc1ccc(-c2cc(CCCC(=O)NCCc3ccc(Cl)cc3)no2)cc1 | - | 1.8µM | - | - | -
CCOC(=O)c1cccc(NS(=O)(=O)c2cc(-c3cnc(C4CC4)o3)ccc2C)c1 | - | ? | - | 20µM | -
O=C(Nc1ccc(Br)cc1)c1cccc(S(=O)(=O)N2CCc3ccccc32)c1 | - | 25.1µM | - | - | ?
CC(C)(C)OC(=O)N[C@H]1CCCCCC=C[C@@H]2C[C@@]2(C(=O)NS(=O)(=O)C2CC2)NC(=O)[C@@H]2C[C@@H](OC(=O)N3Cc4cccc(F)c4C3)CN2C1=O | . | - | - | . | .
O=C(Nc1cccc(Cl)c1)Nc1ncc(CCNc2ncnc3ccsc23)s1 | . | - | - | . | .
O=C1CC2(CCCC2)CC(=O)N1 | . | - | - | . | .
CCCN1CCN(c2ncnc3sc(C(=O)Nc4c(C)cc(C)cc4C)c(C)c23)CC1 | - | - | - | 25.1µM | ?
Cc1cc(C)c(NC(=O)C2CCN(c3nc4ccccc4n4cccc34)CC2)c(C)c1 | 14.7µM | - | - | - | -
CC(C)NCCCC1(C(N)=O)c2ccccc2-c2ccccc21 | . | - | - | . | .
Cc1cc(OCC(=O)Nc2cc(-c3nc4ccccc4[nH]3)ccc2C)ccc1Cl | 14.7µM | ? | - | - | -
CCOC(=O)c1cc2c(=O)n3ccccc3nc2n(Cc2ccco2)c1=NC(=O)c1ccc(C(C)(C)C)cc1 | - | - | - | - | ?
CCCCOc1cccc(NC(=O)c2cccc(C(=O)Nc3cccc(OCCCC)c3)c2)c1 | 7.36µM | - | - | - | -
O=S(=O)(c1ccc(Cl)cc1)c1nnn2c1nc(NC1CCCCC1)c1sccc12 | - | - | - | - | ?
C=CCc1c(C)nc2nc(SCC(=O)Nc3cccc(Cl)c3)nn2c1C | - | ? | - | - | ?
Cc1cc(NC(=O)c2oc3c(c2C)-c2[nH]ncc2CC3)ccc1Br | - | - | 1.12µM | - | ?
CCCCN(CC)CCCNC(=O)C1CCN(c2nc3ccc(CC)cc3s2)CC1 | 7.36µM | - | - | ? | ?
Cc1cc(C)cc(NC(=O)c2cnn(-c3ccc(C)c(C)c3)c2C2CCNCC2)c1 | 7.4µM | - | - | ? | ?
Cc1ccc(NC(=O)Cc2ccc(-n3c(C)nc4cccnc43)cc2)c(Cl)c1 | - | 8.91µM | - | - | ?
CCc1ccc(CNC(=O)c2ccc3c(c2)c(C)c(C)n3Cc2ccccc2)cc1 | - | - | - | - | -
Cc1cccc(N2CCN(C(=O)c3cnn(-c4cccc(Cl)c4C)c3C3CCNCC3)CC2)c1C | 16.5µM | - | - | ? | ?
Cc1ccccc1-c1noc(-c2ccc(N3CCN(C)CC3)c([N+](=O)[O-])c2)n1 | - | 2.24µM | - | - | ?
Cn1c(NCc2ccccc2F)nc2ccccc21 | - | - | 5.01µM | - | -
COc1cc(C2CC(=O)c3c([nH]c(C(=O)OCC4CCCCC4)c3C)C2)cc(OC)c1OC (stereo not drawn) | - | ? | - | - | 5.66µM
SMILES | pS6 MEF inh | HTT prom inh | HTT-AS promoter | S16 viability | PMP22 txn prim
Cc1ccc(Cl)cc1NC(=O)c1oc2ccc(S(=O)(=O)N3CCCCC3)cc2c1C | - | - | - | - | -
CC(=O)N1CCN(c2ccc(OCc3nn(C)c(C)c3-c3cccc4c(CCCOc5cc(C)c(Cl)c(C)c5)c(C(=O)O)n(Cc5cccnc5)c34)cc2)CC1 | . | - | - | . | .
O=c1cc(-c2ccccc2)oc2cc(O)cc(O)c12 | . | - | 24µM | . | .
CCOc1cc(C2c3c(oc4ccccc4c3=O)C(=O)N2Cc2ccccc2Cl)ccc1O (stereo not drawn) | - | - | - | - | ?
CC(=O)N1CCCc2cc(S(=O)(=O)N3CCC(C(=O)Nc4c(C)cccc4C)CC3)ccc21 | - | 20µM | - | - | -
Cc1ccc(C(=O)Nc2ccc(CN3CCN(C)CC3)c(C(F)(F)F)c2)cc1C#Cc1cnc2cccnn12 | . | ? | - | . | .
Cc1ccc(NCc2cccn2-c2nnc(N3CCCCCC3)s2)cc1 | - | 7.9µM | - | - | ?
CN(C(=O)c1cc2c(=O)n3ccccc3nc2n1C)c1ccccc1 | - | - | 5.62µM | - | -
CN(C)c1ccc(Nc2nc3ccccc3n3nnnc23)cc1 | - | - | - | ? | 14µM
CCN1C(=O)c2ccccc2S(=O)c2ccc(C(=O)N3CCN(c4ccc(F)cc4)CC3)cc21 (stereo not drawn) | - | - | - | - | ?
O=C(Nc1cc(Cl)cc(Cl)c1)c1ccc(F)c(S(=O)(=O)N2CCc3ccccc32)c1 | - | ? | - | ? | ?
Cc1ccc(-n2ncc3c(N4CCCCCC4)ncnc32)cc1Cl | - | 0.355µM | - | - | -
CN(C1CCc2c(c3ccccc3n2CC(=O)O)C1)S(=O)(=O)c1ccc(F)cc1 (stereo not drawn) | . | - | - | . | .
CN(C)CC(C)(C)CNc1nn2c(-c3ccccc3)nnc2cc1C1CCC1 | . | - | - | . | .
CCNc1ccc(-c2nc(-c3ccco3)no2)cc1[N+](=O)[O-] | - | - | 0.355µM | - | ?
COc1ccc2oc(=O)c(-c3nc4ccc(C)cc4[nH]3)cc2c1 | - | - | - | - | ?
COc1cc(Cl)c(C)cc1NC(=O)C1CCN(c2nc3ccccc3n3cccc23)CC1 | 14.7µM | ? | - | - | ?
Cc1ccc2oc(-c3ccc(C)c(NC(=O)C(C)(C)Oc4ccc(Cl)cc4)c3)nc2c1 | - | - | 10µM | - | -
CCCOc1ccc(C(=O)Nc2cccc(NC(=O)c3ccc(Cl)cc3Cl)c2)cc1 | - | - | -[11.5 µM] | 14.1µM | ?
CNC(=O)c1cc(Nc2nnc(-c3ccc(O)cc3)c3ccccc23)ccc1OC | - | - | - | ? | -
Cc1ccc(NCc2nc3ccccc3n2CCOc2ccccc2C)cc1 | - | - | - | ? | ?
Cc1ccc2cc(CN(C(=O)c3cccc(Cl)c3)c3ccccc3)c(=O)[nH]c2c1 | - | - | - | - | -
